Screens (PubChem BioAssay)
Only some compounds are listed: those with a hit (about 0.54% of all), similar ones and a draw of the others.
Vif-APOBEC3G blk = inhibitors of Vif-APOBEC3G interaction. HeLa A3G-eYFP + Vif (tagged APOBEC3G with the HIV-1 protein that degrades it), YFP fluorescence, overnight. Potency, µM (doses to about 46.1 µM), for the others: top-dose activity, negative = active, most hits filed as inhibitors. actives 0.076% (n = 410,000). AID 602310; further: potency means the concentration at half of the fitted maximal effect; on the % scale 0 is the no-effect control and ±100 the full control effect; nearly all actives have a fitted effect of over 60% in size
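HeLa cells stably expressing Vif and C-terminally eYFP-tagged A3G, seeded overnight at 37 deg C, then exposed to compound by pintool overnight at 37 deg C. Rise in yellow fluorescence (Ex 488/Em 500-530, Acumen) marks blocked Vif-driven A3G degradation.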
BCR signal inh = blocks chronic active B-cell receptor signaling | Potency, µM (highest dose often 46.1 µM), without a hit: at the highest dose activity change, negative = inhibition, usual class: inhibitors | ABC-DLBCL IkBa-CBG/CBR reporter, luminescence ratio, 4 h | actives 0.05% (n = 340,000); active means well fitted inhibition curve with a large enough effect in the signal ratio, with a control signal flat, not every such curve was filed as active; inconclusive means small, poorly fitted or top-dose-only effect, or effect the other way, or a change in a side signal; the % refers to the signal ratio;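 further: potency means the concentration at half of the fitted maximal effect; plate controls were basal doxycycline-induced cells for no effect and cells given 10 µM MG132 for full effect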
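TMD8 ABC-DLBCL cells carrying doxycycline-inducible green luciferase fused to IkappaBalpha plus unfused red luciferase were exposed to compounds (up to 46 uM) for 4 hrs at 37C. Activity came from the overlap-corrected green/red luminescence ratio.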
uPA surface inh = inhibitors of cell surface uPA generation. cell surface uPA generation assay, qHTS. Potency, µM (doses to about 38.3 µM), without a hit: at the top dose activity change, negative = inhibition, actives largely listed as inhibitors. actives 0.31% (n = 330,000); active means well fitted inhibition curve with a large enough effect; inconclusive means small, poorly fitted or top-dose-only effect; inactive means no such curve, though single readings can be large or run the other way; tested in mouse RAW 264.7 cells; further: potency means the concentration at half of the fitted maximal effect; on the % scale 0 is the no-effect control and ±100 the full control effect; nearly all actives have a fitted effect of over 55% in size
TCR activator = activates T cell receptor signaling | Potency, µM (top dose mostly 9.22 µM), for the others: at the highest dose activation of IL-2 secretion, usual class: activators | primary human leukocytes, anti-CD3, IL-2 HTRF, 48 h | 330,000 tested, under 10 active | AID 504894; further: % of control where 0% means no effect
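IL-2 release read by HTRF sandwich (Eu cryptate donor, d2 acceptor, 665 nm emission) after 48 hr exposure of primary human leukocytes to compound together with anti-CD3 beads in the absence of co-stimulatory signals.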
MBNL1-CUG inh = MBNL1-poly(CUG) RNA binding inhibition | TR-FRET MBNL1-His/biotin-(CUG)12 binding, 665/545 ratio | AID 2675 | Q9NR56 | actives 0.036% (n = 280,000) | Potency, µM (doses to about 57.5 µM), without a hit: at the top dose activity change, negative = inhibition, actives largely listed as inhibitors; active means well fitted inhibition curve with a large enough effect in the signal ratio, with a control signal flat, not every such curve was filed as active; inconclusive means small, poorly fitted or top-dose-only effect, or effect the other way, or a change in a side signal; inactive means no such curve, though single readings can be large or run the other way; the % refers to the signal ratio; further: potency means the concentration at half of the fitted maximal effect; on the % scale 0 is the no-effect control and ±100 the full control effect
Target sequence (Q9NR56 whole entry, looked up): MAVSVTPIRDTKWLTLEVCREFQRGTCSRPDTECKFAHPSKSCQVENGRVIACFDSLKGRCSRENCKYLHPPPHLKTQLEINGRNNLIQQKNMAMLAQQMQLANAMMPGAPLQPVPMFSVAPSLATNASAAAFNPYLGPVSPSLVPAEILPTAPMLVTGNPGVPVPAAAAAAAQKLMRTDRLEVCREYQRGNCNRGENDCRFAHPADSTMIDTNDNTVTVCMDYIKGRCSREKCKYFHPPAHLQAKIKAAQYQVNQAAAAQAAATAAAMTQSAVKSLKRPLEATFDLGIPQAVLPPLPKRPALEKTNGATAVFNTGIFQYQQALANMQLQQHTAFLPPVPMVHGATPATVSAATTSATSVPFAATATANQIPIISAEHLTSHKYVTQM
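TR-FRET readout: Ex 340 nm, 665/545 nm emission ratio, normalized to buffer-only (basal) and MBNL1-(CUG)12 controls. Complex of MBNL1-His with Biotin-(CUG)12, compounds 92 nM–58 uM, incubated 60 min at room temperature.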
Vif-APOBEC3F blk = Vif-A3F binding inhibition; AID 602313; actives 0.2% (n = 390,000); Potency, µM (top dose mostly 46.1 µM), for the others: at the top dose activity, negative = active; HeLa A3F-eYFP + Vif (tagged APOBEC3F with the HIV-1 protein that degrades it), YFP fluorescence increase; further: potency means the concentration at half of the fitted maximal effect; % of control where 0% means no effect; nearly all actives have a fitted effect of over 65% in size
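Fluorescence increase (Ex 488/Em 500-530) after overnight compound treatment at 37 deg C flags inhibition of Vif-driven A3F-eYFP loss in stable HeLa A3F-eYFP/Vif cells seeded overnight beforehand.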
* hit, by the source's call; i = inactive; ? = inconclusive; · = no result given; ! = a repeat was not active; [ ] = another dose, or the depositor's remark. Unless noted, the call rests on the fitted dose curve; in most records, active means well fitted curve in the direction sought with a large enough effect; inconclusive means small, poorly fitted or top-dose-only effect, or another doubt; inactive means no such curve, though single readings can be large; an effect the other way counts as inactive or inconclusive.

SMILES | Vif-APOBEC3G blk | BCR signal inh | uPA surface inh | TCR activator | MBNL1-CUG inh | Vif-APOBEC3F blk
CC(C)c1cccc(-c2ccc3c(c2)S(=O)(=O)c2cccc(C(=O)NCc4ccccc4)c2C3=O)c1 | 1.9% | 2.4% | 5.3% | 1.1% | · | 10µM*
COc1cccc2oc3cc(C#CC4(O)CCCCC4)ccc3c(=O)c12 | -1.5% | ? | 7.08µM* | -0.5% | -0.6% | 5.2%
CCC(=O)NC(c1ccc(OC)cc1)c1c(O)ccc2ccccc12 (stereo not given) | ? | -1.5% | 5.62µM* | 3.5% | 2.5% | -9.6%
CCCOc1ccc2cc(C(=O)NCc3ccccc3)c(=O)oc2c1 | -229.1% | 2.5% | -0.5% | 2.7% | 35.1% | 31.6µM*
Fc1ccc(Br)cc1C1C=C(c2ccc(Br)s2)Nc2ncnn21 (stereo not given) | ? | ? | -0.2% | 17.9% | 125.9% | 22.4µM*
COc1cc(OC)c(/C=C/c2cc(/C=C/c3c(OC)cc(OC)cc3OC)[n+](C)c3ccccc23)c(OC)c1 | -12.5% | · | · | · | · | ·
COc1cc(C(=O)Nc2ccc3c(c2)nc(C)n3C)cc(OC)c1OC | ? | ? | 5.62µM* | 2.2% | 2.5% | ?
C/C(=N\Nc1nc(C)cc(-c2ccccc2)n1)c1ccccc1 | -2.9% | ? | -4.7% | · | 2.7% | ?
COc1cccc(NC(=O)c2cnn(-c3ccccc3)c2C)c1 | -8.8% | ? | 10µM* | 3.6% | -10.8% | 2.8%
O=C(Nc1ccccc1)Nc1cccc(Cl)c1Cl | -4.0% | ? | -0.2% | 1.6%[46.1 µM] | -0.7% | -13.5%
CCOC(=O)COn1c(=O)c(-c2ccc(Br)cc2)[n+]([O-])c2ccccc21 | -0.1% | 3.5% | 5.9% | 2.5% | ? | 1.78µM*
COc1ccc(/C=C/C(=O)Nc2ccccc2C(=O)O)cc1OC | -4.3% | ? | ? | 1.9% | ? | -3.2%
C1=Nc2ccccc2/C1=C/c1ccccc1 | -2.3% | · | · | · | · | ·
N#C/C(=C\c1ccc(-c2ccccc2C(=O)O)o1)c1nc2ccccc2[nH]1 | -8.7% | 4.1% | -0.2% | -18.6% | 6.2% | 22.4µM*!
CCN(N=O)c1ccc(/C=C/c2ccnc3ccccc23)cc1 | -8.1% | · | · | · | · | ·
Cc1ccccc1/C=C/C1=NCCN1 | 0.8% | ? | 3.98µM* | -0.1% | · | 7.4%
Cc1cc(C)c2nccc(/C=C/c3ccc(N(C)C)cc3)c2c1 | 10µM* | · | · | · | · | ·
Cc1cccc(NC(=O)c2cnc3sccn3c2=O)c1 | -0.2% | ? | 10µM* | 0.7% | -3.4% | -1.1%
O=C(Nc1ccc(Oc2ccc(NC(=O)Nc3ccccc3Cl)cc2)cc1)Nc1ccccc1Cl | -2.3% | 2.8% | 7.3% | -4.6% | 0.2% | 11.2µM*
C=CCN1C(=O)/C(=C2/Sc3ccc(OC)cc3N2C)SC1=Nc1ccccc1 | -4.6% | 5.4% | 20.2% | 12.3% | 40.2% | -18.0%
CCCC(=O)Oc1ccc2[nH]c(C(=O)c3cc4ccccc4[nH]3)cc2c1 | 0.2% | · | · | · | · | ·
COc1ccc2oc(=O)c(-c3nc4ccccc4o3)cc2c1 | ? | -6.4% | -1.4% | 3.8%[46.1 µM] | ? | 12.6µM*
CCCN1CCc2c(sc(NC(=S)NC(=O)c3ccccc3)c2C#N)C1 | -30.3% | ? | 5.7% | -1.9% | ? | 25.1µM*
O=C(Nc1ccc2c(c1)OCCO2)c1ccccn1 | -2.9% | ? | 3.55µM* | -8.4% | 3.8% | -2.7%
O=C(O)c1cc2cccc([N+](=O)[O-])c2[nH]1 | -0.5% | · | · | · | · | ·
Cc1cc(/C=C2\SC(=S)N(Cc3ccco3)C2=O)c(C)n1-c1ccccc1 | ? | 0.5% | -2.1% | 6.8%[46.1 µM] | 9.4% | 20µM*
COc1cccc(C2CC(=O)Nc3cc(OC)c(OC)cc32)c1 (stereo not given) | 1.2% | ? | 0.5% | 2.0% | 1.8% | -1.8%
COc1ccc(O)cc1 | 5.5% | 1.5% | 6.31µM* | 1.6% | · | -0.9%
CC(C)N(CCC(=O)c1ccc2ccccc2c1)Cc1ccccc1 | -29.6% | ? | 3.16µM* | 2.8% | · | 9.2%
